In PubChem BioAssay (NCATS):
Records with an inconclusive call do not appear. Active and inactive are the calls of the source. Unless noted, the call rests on the fitted dose curve; in most records, active means well fitted curve in either direction with a large enough effect (not every such curve was filed as active); inconclusive means small, poorly fitted or top-dose-only effect, or another doubt; inactive means flat fitted curve, though single readings scatter.

Assays:
[1] = biological target: Mitogen-activated protein kinase 10 (Mus musculus) (UniProt Q61831); assay: JNK3 AlphaScreen Assay (AID 530); conditions: JNK3 lysate, c-Jun phosphorylation; series mostly up to 57.1 µM;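 further: kinase came from lysate of stimulated human HepG2 cells; signal reports phosphorylation of biotinylated GST-cJun 1-79 at Ser73 with 10 µM ATP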
Procedure, shortened: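 JNK3 came from HepG2 lysates pre-activated with IL-1beta and TNF-alpha and phosphorylated biotinylated GST-cJun (1-79) at 10 uM ATP, pH 7.6, room temperature. Compounds were titrated. AlphaScreen signal used anti-phospho-cJun (Ser73) antibody.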

[2] = biological target: 3',5'-cyclic-AMP phosphodiesterase 4B (Homo sapiens) (UniProt Q07343); assay: qHTS Assay for Inhibitors of PDE-IV (AID 607; active means well fitted activation curve with a large enough effect in the main read-out, with a control signal flat, not every such curve was filed as active); conditions: HEK293 ACTOne CNG channel cells, membrane potential fluorescence; series mostly up to 22.9 µM
Procedure, shortened: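 HEK293 ACTOne cells with CNG channel (1000/well), endogenous PDE4; membrane potential dye, compounds up to 22.9 uM final. Fluorescence Ex 535/Em 590; RO 20-1724 (100 uM final) as reference.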

3',5'-cyclic-AMP phosphodiesterase 4B (Homo sapiens), sequence (Q07343 whole entry, looked up): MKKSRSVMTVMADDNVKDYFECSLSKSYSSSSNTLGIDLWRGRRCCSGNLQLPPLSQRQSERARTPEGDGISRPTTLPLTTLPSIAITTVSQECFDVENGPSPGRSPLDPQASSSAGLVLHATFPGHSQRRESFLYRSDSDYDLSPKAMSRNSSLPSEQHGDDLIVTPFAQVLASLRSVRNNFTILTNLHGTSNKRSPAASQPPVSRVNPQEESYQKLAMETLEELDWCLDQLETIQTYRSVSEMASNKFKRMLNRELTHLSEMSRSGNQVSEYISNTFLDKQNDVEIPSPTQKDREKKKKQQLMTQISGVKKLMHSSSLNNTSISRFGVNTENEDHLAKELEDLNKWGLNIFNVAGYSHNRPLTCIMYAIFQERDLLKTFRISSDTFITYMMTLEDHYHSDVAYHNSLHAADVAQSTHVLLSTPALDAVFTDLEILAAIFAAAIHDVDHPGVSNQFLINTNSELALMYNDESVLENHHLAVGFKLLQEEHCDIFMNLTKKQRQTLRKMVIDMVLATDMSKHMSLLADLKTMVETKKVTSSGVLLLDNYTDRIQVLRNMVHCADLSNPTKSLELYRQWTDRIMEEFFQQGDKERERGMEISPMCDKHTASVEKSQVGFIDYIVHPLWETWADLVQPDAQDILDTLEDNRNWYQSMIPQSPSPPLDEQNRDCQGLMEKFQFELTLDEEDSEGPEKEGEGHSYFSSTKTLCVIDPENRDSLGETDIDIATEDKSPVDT

SMILES	outcome [1]	outcome [2]
O=C(NCC1CC1)[C@H]1C[C@@H]1[C@H](NP(=O)(c1ccccc1)c1ccccc1)c1ccccc1	inactive	inactive
COC(=O)[C@@]1(Cc2ccc(F)cc2)[C@H]2c3cc(C(=O)N(C)C)n(Cc4ccccn4)c3C[C@H]2CN1C(=O)c1ccccc1	inactive	inactive
COC(=O)[C@H]1C[C@@H]1[C@H](NC(C)=O)c1ccccc1	inactive	inactive
Cc1ccc(CNC(=O)[C@@H]2C[C@H]2[C@@H](NP(=O)(c2ccccc2)c2ccccc2)c2ccccc2)o1	inactive	inactive
C[C@@H](C(=O)Nc1ccc2ccccc2c1)[C@H]1C[C@]1(C)[C@H](NS(=O)(=O)c1ccccc1)c1ccccc1	inactive	inactive
COC(=O)[C@@]1(Cc2ccc(OC)cc2)[C@H]2c3cc(C(=O)N(C)C)n(Cc4ccc(OC(F)(F)F)cc4)c3C[C@H]2CN1C(=O)c1ccccc1	inactive	inactive
COC(=O)[C@@H]1C[C@H]1[C@@H](N)c1ccccc1	inactive	inactive
COC(=O)[C@@]1(Cc2ccc(OC)cc2)[C@H]2c3cc(C(=O)N(C)C)n(CCc4c[nH]c5ccc(O)cc45)c3C[C@H]2CN1C(=O)c1ccccc1	inactive	inactive
COC(=O)[C@H]1C[C@@H]1[C@H](NS(=O)(=O)c1ccccc1)c1ccccc1	inactive	inactive
COC(=O)[C@@]1(Cc2ccc(OC)cc2)[C@H]2c3cc(C(=O)N(C)C)n(CCc4ccc(O)c(OC)c4)c3C[C@H]2CN1C(=O)c1ccccc1	inactive	inactive
Cc1ccc(CNC(=O)[C@H](C)[C@@H]2C[C@@]2(C)[C@@H](NC(=O)OCc2ccccc2)c2ccccc2)c(F)c1F	inactive	inactive
COC(=O)[C@@]1(Cc2ccc(OC)cc2)[C@H]2c3cc(C(=O)N(C)C)n(CCc4ccc(OC)c(Br)c4)c3C[C@H]2CN1C(=O)c1ccccc1	inactive	inactive
CNC(=O)C1(CC(C)C)C=CCN1C(=O)c1ccccc1 (stereo not drawn)	inactive	–
COC(=O)[C@@]1(Cc2ccc(F)cc2)[C@H]2c3cc(C(=O)N(C)C)n(CCc4ccccn4)c3C[C@H]2CN1C(=O)c1ccccc1	inactive	inactive
COC(=O)[C@@]1(Cc2ccc(OC)cc2)[C@H]2c3cc(C(=O)N4CCCC4)n(Cc4ccc(S(C)(=O)=O)cc4)c3C[C@H]2CN1C(=O)c1ccccc1	inactive	inactive
O=C(NCc1ccccn1)[C@H]1C[C@@H]1[C@H](NP(=O)(c1ccccc1)c1ccccc1)c1ccccc1	inactive	inactive
CCC[C@@H]1C[C@@]1(CCC)C(NP(=O)(c1ccccc1)c1ccccc1)c1ccc(Cl)cc1 (stereo partly drawn)	inactive	–
C[C@@H](C(=O)Nc1ccc2ccccc2c1)[C@@H]1C[C@@]1(C)[C@@H](NC(=O)c1cccnc1)c1ccccc1	inactive	inactive
COCCNC(=O)[C@H]1C[C@@H]1[C@H](NP(=O)(c1ccccc1)c1ccccc1)c1ccccc1	inactive	inactive
Cc1cc(CNC(=O)[C@H](C)[C@H]2C[C@]2(C)[C@H](NC(=O)OCc2ccccc2)c2ccccc2)nn1C	inactive	inactive
COC(=O)[C@@]1(Cc2ccc(F)cc2)[C@H]2c3cc(C(=O)N4CCCC4)n(C[C@H](O)CO)c3C[C@H]2CN1C(=O)c1ccccc1	inactive	inactive
C[C@@H](C(=O)NCc1ccc(C(F)(F)F)nc1)[C@H]1C[C@]1(C)[C@H](NC(=O)OCc1ccccc1)c1ccccc1	inactive	inactive
C[C@@]1(C(NS(=O)(=O)c2cccc3cccnc23)c2ccc(-c3ccccc3)cc2)C[C@H]1C1CCCCC1 (stereo partly drawn)	inactive	inactive
COC(=O)[C@@]1(Cc2ccc(F)cc2)[C@H]2c3cc(C(=O)N(C)C)n(Cc4ccc(S(C)(=O)=O)cc4)c3C[C@H]2CN1C(=O)c1ccccc1	inactive	inactive
Cc1nc(NCCO)c2nc(-c3ccccc3)n(CCN(C)C)c2n1	inactive	–
C[C@@H](C(=O)Nc1ccc2ccccc2c1)[C@@H]1C[C@@]1(C)[C@@H](NC(=O)c1ccccc1)c1ccccc1	inactive	inactive
COC(=O)[C@@]1(Cc2ccc(OC)cc2)[C@H]2c3cc(C(=O)N4CCCC4)n(CCc4c[nH]c5ccccc45)c3C[C@H]2CN1C(=O)c1ccccc1	inactive	inactive
O=C(NCc1cccc2ccccc12)[C@H]1C[C@@H]1[C@H](NP(=O)(c1ccccc1)c1ccccc1)c1ccccc1	inactive	inactive
